This note sets out measurements from PubChem BioAssay AID2081 (NMMLSC, 2009).

The experiment deals with Bcl-2-like protein 2 (Homo sapiens) (UniProt Q92843). In words: Bcl-W/Bim complex disruptors – biochemical, multiplexed, bead-based flow cytometry, HTS hits, confirmation (AID 2081).

The source made the active and inactive calls. How the calls were made is not given here.

Chain of Bcl-2-like protein 2 (Homo sapiens) (Q92843 whole entry, looked up): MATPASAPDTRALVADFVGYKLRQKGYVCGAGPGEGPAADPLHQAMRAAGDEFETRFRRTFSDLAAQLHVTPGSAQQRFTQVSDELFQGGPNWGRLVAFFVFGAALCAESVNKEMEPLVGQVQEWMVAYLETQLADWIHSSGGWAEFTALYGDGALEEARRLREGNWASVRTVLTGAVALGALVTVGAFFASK

On to `O=C1NC(=O)C(=Cc2ccc(-c3cc(Cl)ccc3[N+](=O)[O-])o2)C(=O)N1`, for which the result was inactive.

Consider `O=C1NC(=O)C2(Cc3c(nc4ccccn4c3=O)N3CCCCCC32)C(=O)N1Cc1ccccc1` (configuration not stated), for which the call was inactive.
